# Bioassay records as filed in PubChem BioAssay.
# A selection: hits, their analogues and other compounds. The true share with any hit is near 6.3%.
# DPM-DC inhibit: S. pneumoniae DPM-DC inhibition; purified DPM-DC, PK/LDH coupled NADH fluorescence; calls only at 10 µM; 0.49% of 65,000 active; AID 556;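 active means the 320 compounds with the highest percent inhibition in the single-dose primary screen, excluding strongly autofluorescent ones, cut at about 32% in these data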;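 further: kinetic rate of NADH fluorescence loss reporting ADP formed by the decarboxylase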
# NADH coupling: inhibition of NAD/NADH coupling enzymes, library profiling; coupled PK/LDH NADH assays, four targets; IC50, µM (doses to about 10 µM), for the others: at the highest dose inhibition; AID 774; 0.02% of 65,000 active;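 active means single-dose screening hits from any of four coupled enzyme assays that gave an IC50 when retested across doses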;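 further: the DPM-DC format reads NADH fluorescence rather than 340 nm absorbance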
# Fluor 339 460: intrinsic fluorescence of library compounds, ex339/em460 – biochemical, MLSMR library, data from DPM-DC assay, artefact control, profiling panel. compound autofluorescence, ex339/em460 nm, NADH buffer; stronger effect = higher value; 1 = no-compound wells, NADH background. fluorescence fold increase at 10 µM. 5.5% of 65,000 active. AID 709;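 active means at 10 µM, mean starting fluorescence two-fold or more over control wells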;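 further: signal is the first read of a kinetic run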
# Spn MK inh: inhibitors of Streptococcus pneumoniae mevalonate kinase; purified MK, PK/LDH-coupled NADH absorbance 340 nm; inhibition, % at 10 µM; 0.48% of 65,000 active; AID 555;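 active means ranked among the strongest by inhibition in the single 10 µM screen, a fixed top-ranked set picked for dose follow-up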
# A340 absorber: absorbance at 340 nm; compound absorbance at 340 nm, fold over control; fold change at 10 µM; 65,000 tested, under 10 active;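 active means at 10 µM dose, initial 340 nm absorbance at least 2 fold that of control wells; inactive means change under 2 fold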;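 further: initial absorbance extrapolated from kinetic A340 decline of NADH oxidation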
# PMK inhibit: blocks S. pneumoniae phosphomevalonate kinase | inhibition, % at 10 µM | purified PMK, PK/LDH-coupled NADH absorbance 340 nm | 0.49% of 65,000 active;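 active means top-ranked compounds by inhibition in the single 10 µM screen, taking a fixed number of the strongest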;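 further: 0% = full reaction with DMSO carrier and 100% = background rate without enzyme reaction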
# * = called active by the depositor; i = inactive; nt = no result shown; + = active, no number.
SMILES,DPM-DC inhibit,NADH coupling,Fluor 339 460,Spn MK inh,A340 absorber,PMK inhibit
COc1ccc(C2C(C#N)=C(N)Oc3n[nH]c(C)c32)cc1Cn1nnc2ccccc21 (stereo not drawn),i,13%,1.1,14,1.1,24
Cc1ccc2nc(-c3cccc(-c4nc5ccc(C)cc5o4)n3)oc2c1,i,10%,2.1*,0,1.1,24
COc1ccc(N2CCN(C(=O)c3cn(C)c(=O)c4c3c3ccccc3n4C)CC2)cc1,i,5%,1.3,2,1.1,12
CCOC(=O)c1[nH]c2cc(OC)c(OC)cc2c1NC(=O)CN(C)C1CCCCC1,nt,13%,3.7*,11,1.1,14
COC(=O)c1ccc(C(=O)OC)c(NC(=O)c2cnc3n(c2=O)CCS3)c1,i,9%,2.4*,1,1.1,10
Cn1c(-c2ccccc2)cc(=O)c2ccccc21,i,2%,1.1,10,1,2
N#CC1=C(N)N(c2ccccc2Sc2ccccc2)C(=O)C1,i,4%,1,4,0.99,8
CCOC(=O)c1nc(-c2ccccc2)oc1N(C)C,nt,5%,4.9*,0,1.1,9
c1ccc(-c2noc(-c3cccc4ccccc34)n2)nc1,nt,7%,3.3*,8,1,6
CCOC(=O)CSc1nnc(N)s1,i,6%,1.1,0,1,17
CCN1CCCC1CN(Cc1cc2ccc(C)c(C)c2[nH]c1=O)C(=O)Nc1ccccc1OC (stereo not drawn),i,4%,1.2,1,1,12
COCCN1CN=C(Nc2nc3ccccc3s2)NC1,i,2%,1.1,2,1.1,3
COc1ccc(-c2cc3nc(C)c(CCC(=O)NCc4ccco4)c(C)n3n2)c(OC)c1,i,5%,2.2*,0,1,8
CCOC(=O)C(CCc1nnc(N)s1)C(=O)OCC,i,5%,1.1,3,1,30*
O=c1c(N2CCCCC2)coc2ccccc12,i,3%,1,1,1.1,0
O=S(=O)(c1cccs1)N1CCCc2ccccc21,i,8%,1.1,10,1,14
Oc1ccccc1-c1nc(NCC2CCCO2)c2ccccc2n1 (stereo not drawn),i,4%,1.1,7,1.1,6
Cn1nnnc1Sc1ncnc2scc(-c3ccc(F)cc3)c12,i,11%,1.1,5,0.96,29*
COc1cc(C)nc(Nc2nc(C)c(C(C)=O)s2)n1,i,3%,1.1,1,1.1,4
c1ccc2c(-c3nc(C4CCCCC4)no3)cc(-c3ccncc3)nc2c1,i,3%,1.1,0,0.97,16
O=C(CN1CCCC1)N1CCCc2c1c(=O)oc1ccc(OCc3ccccc3)cc21,+,12%,3*,0,1.1,4
CN(CC(=O)N1CC=C(c2ccccc2)CC1)S(=O)(=O)c1cnc[nH]1,i,5%,1.1,2,0.99,14
O=C(C1CCN(c2ccc(N3CCOCC3)nn2)CC1)N1CCN(c2ccc(F)cc2)CC1,nt,8%,4.8*,2,1,14
CCOCCCn1c(=S)[nH]c2cc3c(cc2c1=O)OCO3,i,3%,1,9,1,11
COCCNC(=O)c1ccc2c(=O)n(CCOC)c(=O)[nH]c2c1,i,5%,1.5,7,1,0
SMILES,DPM-DC inhibit,NADH coupling,Fluor 339 460,Spn MK inh,A340 absorber,PMK inhibit
C1=Nc2c(Nc3ccccc3)ncnc2Oc2ccccc21,i,8%,1,11,1,13
COc1ccccc1-c1cc(C(=O)NC(C)C)no1,i,4%,1.2,2,1,11
CCn1c(N)c(C(=O)NC)sc1=S,i,13%,1,29,1.1,7
CC1(C)CC(c2csc(N)n2)CCO1 (stereo not drawn),i,7%,1.1,7,0.99,13
CCn1c(COc2ccc(C)cc2)nnc1SCC(=O)Nc1ccc2c(c1)OCCO2,i,3%,2*,3,1,5
Cc1ccc2cc(CN(CC(C)C)C(=O)C3CCCO3)c(=O)[nH]c2c1 (stereo not drawn),i,3%,1.2,3,1,3
Cc1ccc2cc(COC(=O)c3ccncc3)c(=O)[nH]c2c1,i,11%,1.2,7,1.1,4
COc1ccc2[nH]c(=O)c(CN(CCCN(C)C)C(=O)Nc3ccccc3)cc2c1,i,13%,2.7*,8,1.1,11
COc1cc(OC)cc(-n2nc(C(=O)NCCCN3CCOCC3)c3ccccc3c2=O)c1,i,0%,1.2,0,1,0
Cc1cccc(OCCCCCn2ccnc2)c1,i,16%,1.1,48*,1,0
Cc1ccc(OCc2nnc(NC(=O)Cc3cccs3)s2)cc1,i,4%,1.1,11,1,0
Cc1cc(C)n(-c2ccc(C(=O)Nc3nnc(C4CC4)s3)cc2)n1,i,8%,0.94,1,1.1,15
Cc1cc(NCCCN2CCOCC2)n2ncc(-c3ccc(Cl)cc3)c2n1,nt,12%,3.9*,13,1,10
CCOC(=O)N1CCC(NC(=O)c2cnn3cccnc23)CC1,i,10%,2.1*,6,1.1,5
CC1=NN(c2ccccc2)C(=O)C1,i,5%,1,53*,1,0
CC(=O)Nc1ccc2oc(-c3ccccc3Br)nc2c1,i,11%,2.2*,7,1,5
Cc1cccn2c(=O)c3cc(C(=O)NCc4ccccc4)c(=N)n(CCCN4CCOCC4)c3nc12,nt,6%,5.2*,0,1,11
CCN(CC)Cc1c(O)ccc2c(C)c(CC(=O)OC)c(=O)oc12,nt,6%,2.4*,6,1.2,5
COc1ccc(C)cc1-n1nnnc1SCC1CCCCO1 (stereo not drawn),i,4%,1,2,0.96,10
CSc1ccccc1NC(=O)c1cc(CC(C)C)on1,i,6%,0.9,16,1,2
COc1cc(NC(=O)c2cc3c(C)nc4ccccc4c3o2)cc(OC)c1OC,i,10%,1,10,1.1,18
COCCNC(C)C(=O)Nc1ccc(Br)cc1 (stereo not drawn),i,17%,1.1,35,1,12
Cc1ccc(CSc2nc3c(c(=O)[nH]2)C(c2ccncc2)C2=C(CCCC2=O)N3)cc1 (stereo not drawn),nt,5%,2.4*,4,1,9
COc1ccc(-c2nn(-c3ccccc3)cc2C(=O)N2CCOCC2)cc1,i,1%,1.1,1,1,2
Cc1ccc(-n2c(O)c(/C=N/n3cnnc3)c3ccccc3c2=O)cc1,nt,2%,2.2*,3,1.1,0
Cc1ccc(S(=O)(=O)c2c(N)n(CCN3CCOCC3)c3nc4ccccc4nc23)cc1C,nt,12%,4.9*,8,1.1,16
Nn1c(SCC(=O)Nc2cccc(F)c2)nnc1C1CCCCC1,i,5%,1.1,7,1,9
